The sample as a whole holds a higher share of hits than the screen did.
Cruzain noTriton: inhibitors of Trypanosoma cruzi cruzain without detergent | purified cruzain, Z-FR-AMC fluorescence, no detergent | Potency, µM, inactives show max response, negative = inhibition, actives largely listed as inhibitors | P25779 | 2.3% of 200,000 active;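 note: plate controls were enzyme without inhibitor for no effect and buffer without enzyme for full effect; nearly all actives have a fitted effect of over 40% in size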
Target sequence (P25779 123-467 limits assumed): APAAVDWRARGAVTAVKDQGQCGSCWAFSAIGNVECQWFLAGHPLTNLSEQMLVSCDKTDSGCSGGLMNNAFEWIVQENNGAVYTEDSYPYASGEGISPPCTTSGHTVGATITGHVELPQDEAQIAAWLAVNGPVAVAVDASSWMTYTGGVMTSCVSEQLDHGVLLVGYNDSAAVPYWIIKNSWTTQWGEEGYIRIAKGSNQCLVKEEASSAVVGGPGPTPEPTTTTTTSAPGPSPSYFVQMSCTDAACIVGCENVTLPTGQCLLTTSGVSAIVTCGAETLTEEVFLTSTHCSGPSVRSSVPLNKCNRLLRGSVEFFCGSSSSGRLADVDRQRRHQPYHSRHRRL
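Detergent-free condition (0.00005% Triton X-100) in acetate buffer pH 5.5 with DTT. 1.5 nM enzyme and compound were pre-mixed 15 min, then 2 uM Z-FR-AMC substrate added; reaction progress from fluorescence change between first and third reads (60 s).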
Cruzain Triton: cruzain (T. cruzi) inhibition with detergent | 0.43% of 200,000 active | Potency, µM, without a hit: max response, negative = inhibition, actives largely listed as inhibitors | P25779 | purified cruzain, Z-FR-AMC fluorescence, 0.01% Triton | AID 1478;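 note: plate controls were neutral wells for no effect and buffer without enzyme for full effect; nearly all actives have a fitted effect of over 40% in size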
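Z-FR-AMC hydrolysis (2 uM substrate) by cruzain (1.5 nM) monitored kinetically at ex 360/em 450 nm after 15 min room-temperature compound exposure; 0.01% Triton X-100, pH 5.5, 5 mM DTT.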
NS1 function inh: influenza NS1 inhibition; Potency, µM (doses to about 46.1 µM), for inactives: top-dose activity, positive = more growth; 0.4% of 270,000 active; calls by dose curve; note: actives are rising curves; nearly all actives have a fitted effect of over 50% in size
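A cell-based growth assay was used: compounds that relieve NS1-induced slow growth of budding yeast raise OD600. Assay medium was yeast nitrogen base with ammonium sulphate and -URA supplement, pH 6.0, with 2% galactose.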
An asterisk follows results filed as active; ? = inconclusive; . = no result shown. Unless noted, calls come from the whole dose curve; as a rule, active = well fitted curve in the direction sought with a large enough effect; inconclusive = small, poorly fitted or top-dose-only effect, or another doubt; inactive = no such curve, though single readings can be large; an effect the other way counts as inactive or inconclusive. Potency is the fitted concentration of half-maximal effect.

SMILES	Cruzain noTriton	Cruzain Triton	NS1 function inh
O=C(CSc1nnc(SCc2cccc3ccccc23)s1)N/N=C/c1c[nH]c2ccccc12	1%	-4%	14%
COc1ccc(N2CCN(Cc3cc(=O)oc4ccc(C)cc34)CC2)cc1	?	0%	10%
Cc1nc(NCc2ccccc2)c2nc(-c3ccccc3)n(CCN3CCOCC3)c2n1	?	-5%	.
COC(=O)CC[C@@H](C)[C@H]1CC[C@H]2[C@@H]3CC[C@@H]4C[C@H](O)CC[C@]4(C)[C@H]3C[C@H](O)[C@]12C	?	-6%	.
Cc1cccc(C2=NN(c3ccccc3)[C@H](CO)[C@H]2c2ccc(F)cc2)c1	?	-13%	.
CC1(C)[C@@H]2CC[C@@](C)(C2)[C@H]1OC(=O)c1ccccc1C(=O)O	8%	2%	0%
CCc1nonc1NC(=O)c1oc2cc(C)c(C)cc2c1C	0%	1%	4%
CCOC(=O)c1c(NC(=O)C(=O)N/N=C/c2ccccc2OC)sc2c1CCCCC2	10µM*	-10%	-2%
Cc1c(C(=O)Nc2ccccc2Br)oc2ccc(S(=O)(=O)N3CCCCCC3)cc12	9%	2%	.
c1csc(CNc2nc(-c3ccc4c(c3)OCO4)nc3ccccc23)c1	?	-1%	.
CC(CNC(=O)CCCn1c(=O)c2cccn2c2ccc(F)cc21)c1ccccc1 (stereo not drawn)	16µM*	-3%	.
O=c1c2ccc(Cl)cc2[nH]c(=S)n1CCC1=CCCCC1	20µM*	-1%	15%
O=C(NC1CCCC1)c1ccc2nc[nH]c2c1	-5%	1%	-5%
O=C(CCN1CCc2ccccc21)c1ccc2c(c1)OCCO2	7.9µM*	-2%	17%
CCOCCc1nn2c(=O)cc(COC(=O)c3ccc(NC(=O)C4CCCCC4)cc3)nc2s1	2%	-1%	.
COc1cc2c(cc1NC(=O)COc1ccccc1OC)oc1ccccc12	-21%	9%	1%
COc1ccc(CCNC(=O)Cn2nc(C)c3c(C)n(-c4ccc(C)cc4)nc3c2=O)c(OC)c1	-2%	-4%	.
CC(C)c1ccccc1NC(=O)COc1ccc(C(=O)NCCc2ccccc2)cc1	?	0%	7%
O=C(N/N=C/C=C/c1ccccc1)c1ccc(Br)cc1	20µM*	3%	-4%
COC(=O)c1c(NC(=O)c2ccccc2N(C)S(=O)(=O)c2ccccc2)sc2c1CCCC2	25µM*	-7%	-7%
COc1ccc(C2C(C#N)=C(N)Oc3c2c(=O)oc2ccccc32)cc1Cn1cc([N+](=O)[O-])cn1 (stereo not drawn)	25µM*	-4%	28%
Cc1cc(Br)c(Cl)cc1NC(=O)CN1C(=O)C2C3CC(c4ccccc4)C(C3)C2C1=O (stereo not drawn)	13µM*	-6%	22%
COc1cccc(-c2nn3c(=O)cc(CN4CCN(S(=O)(=O)c5ccc(C)cc5)CC4)nc3s2)c1	-2%	3%	.
O=c1/c(=C\c2cccn2-c2ccccc2)sc2nc3ccccc3n12	?	3%	2%
Nc1c(-c2nc(-c3ccc(F)cc3)cs2)c2ccccn2c1C(=O)c1ccc2c(c1)OCO2	-29%	1%	.
SMILES	Cruzain noTriton	Cruzain Triton	NS1 function inh
O=C(CSc1nnc(SCc2cccc3ccccc23)s1)N/N=C/C=C/c1ccccc1[N+](=O)[O-]	10µM*	-3%	21%
CCOc1ccccc1CNC(=O)c1ccc(NC(=O)N2CC(C)Sc3ccccc32)cc1 (stereo not drawn)	?	-3%	.
Cc1cc(C)c2sc(N(Cc3cccnc3)C(=O)CCS(=O)(=O)c3ccccc3)nc2c1	?	-2%	.
COCCn1nnnc1CN(Cc1cc2cc(OC)c(OC)cc2[nH]c1=O)C1CCCC1	1%	-15%	-11%
Cc1cccc(NC(=O)C2CCN(S(=O)(=O)c3ccc4c(c3)CCCC(=O)N4)CC2)c1	1%	-3%	.
COc1ccc2[nH]cc(CCNc3ccnc(-c4ccccc4Cl)n3)c2c1	14%	-8%	.
CCc1ccccc1NC(=O)C(CC)Sc1nc2cc3c(cc2c(=O)n1Cc1ccco1)OCO3 (stereo not drawn)	3%	8%	12%
CCOC(=O)CCC(=O)Nc1ccc(S(=O)(=O)N2CCc3ccccc32)cc1	.	.	12%
CCCCNc1cc(C)nc(NCc2ccccc2)n1	5%	4%	-144%
O=S(=O)(O)c1cc(N=Nc2cccc3ccccc23)c(O)c2ncccc12	-5%	3.5µM*	-3%
CC(=O)N/C(=C/c1ccc(OS(=O)(=O)c2ccc(C)cc2)cc1)C(=O)Nc1ccc(C(=O)O)cc1	.	.	10%
C=CCNC(=O)c1ccc(-c2nc(-c3ccc(Cl)c(Cl)c3)cs2)cc1	20µM*	3%	6%
CCCCOC(=O)/C(C#N)=C/c1ccc(-c2ccc(Br)cc2)o1	0%	-3%	.
